Experiment [1] concerns the target Estrogen receptor (Homo sapiens) (UniProt P03372). The experiment is described as follows: qHTS assay to identify small molecule antagonists of the estrogen receptor alpha (ER-alpha) signaling pathway using the BG1 cell line in the presence of 0.1 nM 17-beta-estradiol (AID 1259244). Note: nearly all actives have a fitted effect of over 50% in size. Put shortly: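 Luciferase signal from VM7Luc4E2 ERE-reporter cells, co-dosed with test compound and 0.1 nM final 17beta-estradiol for 22 h, read with ONE-Glo.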
In general terms: Quantitative high-throughput screening tests each substance at several concentrations.

Experiment [2] can be described thus: qHTS assay to identify small molecule HDAC inhibitors (AID 1259364).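 Note: wild-type HCT-116 cells with endogenous class I/II HDAC activity; top concentration of the series differs between compounds; nearly all actives have a fitted effect of over 45% in size.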 In short, it runs like this:
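HCT-116 wt cells, 1,500/well, overnight attach. Compounds (DMSO) 2 h, 37 °C. HDAC-Glo I/II, 30 min RT. Luminescence.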

A short description of experiment [3]: qHTS assay to identify small molecule HDAC inhibitors - cell viability counter screen (AID 1259365). Note: series mostly up to about 92 µM; nearly all actives have a fitted effect of over 50% in size. In short, it runs like this:
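To flag cytotoxic hits, 1,500 wild-type HCT-116 cells per well, plated the day before, receive test compounds for 2hr at 37 C before CellTiter-Glo reagent and a luminescence read.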

A short description of experiment [4]: qHTS assay to identify small molecule agonists of the sonic hedgehog signaling (Shh) pathway - cell viability counter screen (AID 1259366). Note: nearly all actives have a fitted effect of over 50% in size. Note: potency is the fitted concentration of half-maximal effect. Put shortly: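 Fluorescence from CellTiter-Fluor reports live cells in this counter screen. NIH/3T3-derived Gli1-Luc reporter cells receive test compounds for 24hr at 37C; reagent goes in at 23hr.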
The nature of experiment [5]: qHTS assay to identify small molecule agonists of the sonic hedgehog signaling (Shh) pathway (AID 1259368; calls by dose curve;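 note: NIH/3T3-derived 3T3Gli1-Luc cells carrying a stable Gli1-driven firefly luciferase reporter; series mostly up to about 92 µM; nearly all actives have a fitted effect of over 15% in size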). Put shortly: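 Following a 24 hr incubation with DMSO-dissolved compounds at 37 C, 5% CO2, Gli1-Luc NIH/3T3-derived cells received luciferase reagent for 30 min at room temperature prior to luminescence measurement.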
A short description of experiment [6]: qHTS assay to identify small molecule antagonists of the sonic hedgehog signaling (Shh) pathway (AID 1259369; calls by dose curve; note: nearly all actives have a fitted effect of over 45% in size; note: potency is the fitted concentration of half-maximal effect). In short, it runs like this: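 Read-out is luminescence from a firefly luciferase gene controlled by the Gli1 response element, in 3T3Gli1-Luc cells pre-incubated 4hr then exposed to compounds and conditioned medium for 24hr.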
Experiment [7] has as its target Estrogen receptor beta (Homo sapiens) (UniProt Q92731). The experiment is described as follows: qHTS assay to identify small molecule agonists of the estrogen receptor beta (ER-beta) signaling pathway (AID 1259377; active = well fitted activation curve with a large enough effect in the signal ratio in the repeat runs, not every such curve was filed as active; the % refers to the signal ratio). In short, it runs like this:
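Screening used GripTite ER-beta-UAS-bla cells held in 2% charcoal-stripped FBS medium. After overnight (16 hr) compound incubation at 37C, beta-lactamase activity was detected with a FRET substrate by fluorescence.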

Experiment [8] in a line: qHTS assay to identify small molecule agonists of the androgen receptor (AR) signaling pathway in the presence of an antagonist - cell viability counter screen (AID 1259379).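 For activity change, negative = cytotoxicity: MDA-kb2 human breast cancer cells carrying an MMTV luciferase reporter; series mostly up to about 92 µM.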 Note: nearly all actives have a fitted effect of over 25% in size. Note: potency is the fitted concentration of half-maximal effect. In short, it runs like this: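 Each compound was tested at 15 concentrations on MDA-kb2 cells in the presence of 3.0uM nilutamide. Viability was measured by CellTiter-Fluor fluorescence after a 16 hr incubation at 37C in a CO2-free atmosphere.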

Experiment [9] can be described thus: qHTS assay to identify small molecule agonists of the estrogen receptor beta (ER-beta) signaling pathway - cell viability counter screen (AID 1259380). Note: nearly all actives have a fitted effect of over 30% in size. Note: potency is the fitted concentration of half-maximal effect. In short, it runs like this:
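Compounds dissolved in DMSO were pin-transferred onto ER-beta-UAS-bla HEK293T cells that had settled 6 hr, and exposure ran 16 hr at 37C. Following the reporter read, CellTiter-Glo luminescence after 30 min at room temperature indicated cytotoxicity.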

Experiment [10] deals with Androgen receptor (Homo sapiens) (UniProt P10275). The experiment is described as follows: qHTS assay to identify small molecule agonists of the androgen receptor (AR) signaling pathway in the presence of an antagonist (AID 1259381; calls by dose curve; note: nearly all actives have a fitted effect of over 15% in size). Put shortly:
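Plated MDA-kb2 cells (3,000/well) were pre-incubated 5hr, given nilutamide (3.0uM final) or buffer, then dosed with compounds in DMSO at 15 concentrations. Luciferase activity was quantified by luminescence after 16hr at 37C.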

A short description of experiment [11]: qHTS assay to identify small molecule antagonists of the estrogen receptor beta (ER-beta) signaling pathway - cell viability counter screen (AID 1259382). Note: series mostly up to about 92 µM; nearly all actives have a fitted effect of over 55% in size. In short, it runs like this: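 CellTiter-Glo ATP luminescence measured after the LiveBLAzer read in the same wells; ER-beta-UAS-bla HEK293T cells, 16 hr compound treatment with 1nM 17-beta-estradiol agonist at 37C, 5% CO2.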

The target in experiment [12] is Estrogen receptor (Homo sapiens) (UniProt P03372). The experiment is described as follows: qHTS assay to identify small molecule agonists of the estrogen receptor alpha (ER-alpha) signaling pathway in the presence of an antagonist (AID 1259383; calls by dose curve; note: top concentration of the series differs between compounds; nearly all actives have a fitted effect of over 15% in size). Put shortly: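 Luminescent ERE-luciferase reporter, VM7Luc4E2 cells (endogenous ER-alpha); 10.0nM ICI-182,780 final; 15-point compound titration; 22hr at 37C; ONE-Glo, 30min RT.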

Experiment [13] in a line: qHTS assay to identify small molecule agonists of the estrogen receptor alpha (ER-alpha) signaling pathway in the presence of an antagonist - cell viability counter screen (AID 1259386). For activity change, negative = cytotoxicity: series mostly up to about 92 µM.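 Note: cells exposed to compounds for 22 h at 37 °C before the viability read; nearly all actives have a fitted effect of over 30% in size.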 Note: potency is the fitted concentration of half-maximal effect. In short, it runs like this:
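Using estrogen-depleted VM7Luc4E2 cells, the 15-concentration compound series was applied together with 10.0nM ICI-182,780 and incubated 22hr at 37C/5% CO2. Cell viability was then scored by CellTiter-Fluor.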

The target of experiment [14] is Progesterone receptor (Homo sapiens) (UniProt P06401). The experiment is described as follows: qHTS assay to identify small molecule agonists of the progesterone receptor (PR) signaling pathway (AID 1346784; calls by dose curve; note: nearly all actives have a fitted effect of over 30% in size). In short, it runs like this:
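Seed PR-UAS-bla HEK 293T cells (2% charcoal-stripped FBS), incubate 6 hr at 37C; add compounds in DMSO, 16 hr at 37C; add LiveBLAzer B/G substrate, 2 hr RT; read fluorescence intensity.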

Experiment [15] shares this target. The experiment is described as follows: qHTS assay to identify small molecule antagonists of the progesterone receptor (PR) signaling pathway (AID 1346795; active = well fitted inhibition curve with a large enough effect in the signal ratio in the repeat runs, not every such curve was filed as active; the % refers to the signal ratio; note: potency is the fitted concentration of half-maximal effect). Put shortly: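 Screening used a GripTite HEK293T line with PR-responsive UAS-beta-lactamase. Cells were challenged with compound in the presence of 1 nM R5020 final for 16 hr at 37C; B/G FRET substrate, 2 hr room temperature, fluorescence.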

Experiment [16] can be described thus: qHTS assay to identify small molecule phospholipidosis (PLD) inducers (AID 1259344; active = well fitted curve in the direction sought with a large enough effect; an effect the other way counts as inactive or inconclusive). Put shortly:
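After 4 h attachment on collagen I, HepG2 cells were dosed with compound alongside LipidTOX Red, kept 24 h at 37 C, fixed, and imaged for lamellar phospholipid pits.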

The nature of experiment [17]: qHTS assay to identify small molecule antagonists of the sonic hedgehog signaling (Shh) pathway - cell viability counter screen (AID 1259367). Note: nearly all actives have a fitted effect of over 55% in size. In short, it runs like this:
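Conditioned medium drove Shh signaling in 3T3 Gli1-Luc cells exposed to compounds at 37C and 5% CO2. Viability was determined from CellTiter-Fluor fluorescence, with reagent incubated 1 hr after 23 hr of treatment.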

In experiment [18] the target is Estrogen receptor beta (Homo sapiens) (UniProt Q92731). The experiment is described as follows: qHTS assay to identify small molecule antagonists of the estrogen receptor beta (ER-beta) signaling pathway (AID 1259378; active = well fitted inhibition curve with a large enough effect in the signal ratio in the repeat runs, not every such curve was filed as active; the % refers to the signal ratio). Put shortly: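 ER-beta-UAS-bla HEK293T (GripTite) cells in 2% charcoal-stripped FBS medium were preincubated 6 hr at 37C, dosed with compound, then stimulated with 1 nM E2 (final) for 16 hr; beta-lactamase reporter read by B/G FRET fluorescence after 2 hr substrate loading.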

A short description of experiment [19]: qHTS assay to identify small molecule agonists or antagonists of the thyroid stimulating hormone receptor (TSHR) signaling pathway - wild type cell line counter screen (AID 1259384; calls by dose curve). Put shortly:
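Wild-type HEK293 cells were plated 18 h at 37 C/5% CO2, pin-dosed with compound plus Ro20-1724 medium, held 30 min at room temperature, then given cAMP-d2 and anti-cAMP-cryptate; fluorescence was read after 1 h. Fifteen concentrations, triplicate.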

Experiment [20] deals with Thyrotropin receptor (Homo sapiens) (UniProt P16473). The experiment is described as follows: qHTS assay to identify small molecule antagonists of the thyroid stimulating hormone receptor (TSHR) signaling pathway (AID 1259385; calls by dose curve; note: nearly all actives have a fitted effect of over 20% in size). Put shortly: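 TSHR-HEK293 cells were plated and held 18 h at 37C/5% CO2, then given compound plus Ro20-1724 and stimulated with TSH at 1.5 ng/mL final. After 30 min at room temperature, cAMP was detected with cAMP-d2/anti-cAMP-cryptate (1 h) by fluorescence.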

The structures appear in SMILES notation. Several values for one entry are separate records, joined by “and”; a condition that tells them apart may be missing. Equal entries are not always repeated. Results filed as inconclusive are left out. More than one record can exist for a structure, and the calls need not agree. Activity calls are given as the source filed them. Unless noted, calls come from the whole dose curve; as a rule, active = well fitted curve in the direction sought with a large enough effect in the repeat runs; inconclusive = weak or mixed curves; inactive = no such curve, though single readings can be large; an effect the other way counts as inactive or inconclusive.
% is set by controls: 0 for no effect and ±100 for the full control effect.

Estrogen receptor (Homo sapiens), sequence (P03372 whole entry, looked up): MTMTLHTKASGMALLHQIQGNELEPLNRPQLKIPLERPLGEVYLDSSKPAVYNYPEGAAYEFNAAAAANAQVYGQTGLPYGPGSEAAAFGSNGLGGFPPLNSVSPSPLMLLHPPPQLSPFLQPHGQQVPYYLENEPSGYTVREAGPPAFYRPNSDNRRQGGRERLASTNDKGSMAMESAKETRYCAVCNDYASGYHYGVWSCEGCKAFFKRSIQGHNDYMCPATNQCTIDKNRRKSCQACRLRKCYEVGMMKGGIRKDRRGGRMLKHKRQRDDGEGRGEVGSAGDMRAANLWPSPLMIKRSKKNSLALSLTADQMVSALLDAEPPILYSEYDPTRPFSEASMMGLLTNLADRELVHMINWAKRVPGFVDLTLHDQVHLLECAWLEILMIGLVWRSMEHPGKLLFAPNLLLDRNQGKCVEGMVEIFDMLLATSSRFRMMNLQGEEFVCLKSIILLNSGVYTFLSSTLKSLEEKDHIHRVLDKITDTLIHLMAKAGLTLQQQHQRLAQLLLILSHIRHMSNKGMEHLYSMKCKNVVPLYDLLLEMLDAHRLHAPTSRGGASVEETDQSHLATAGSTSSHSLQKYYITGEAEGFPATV
Estrogen receptor beta (Homo sapiens), sequence (Q92731 whole entry, looked up): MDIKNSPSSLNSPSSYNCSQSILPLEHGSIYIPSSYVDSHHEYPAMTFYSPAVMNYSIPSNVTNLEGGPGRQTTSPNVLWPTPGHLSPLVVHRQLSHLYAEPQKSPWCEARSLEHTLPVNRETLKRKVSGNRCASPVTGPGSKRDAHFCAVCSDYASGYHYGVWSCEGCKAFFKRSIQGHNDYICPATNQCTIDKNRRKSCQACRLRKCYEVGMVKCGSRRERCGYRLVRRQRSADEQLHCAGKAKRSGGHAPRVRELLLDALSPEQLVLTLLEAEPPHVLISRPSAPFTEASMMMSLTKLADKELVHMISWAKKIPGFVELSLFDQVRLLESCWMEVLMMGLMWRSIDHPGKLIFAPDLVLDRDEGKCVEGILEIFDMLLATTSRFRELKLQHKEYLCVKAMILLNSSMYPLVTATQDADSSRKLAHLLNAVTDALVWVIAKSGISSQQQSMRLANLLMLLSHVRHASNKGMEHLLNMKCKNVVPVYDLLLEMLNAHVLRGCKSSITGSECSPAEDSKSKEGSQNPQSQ
Progesterone receptor (Homo sapiens), sequence (P06401 whole entry, looked up): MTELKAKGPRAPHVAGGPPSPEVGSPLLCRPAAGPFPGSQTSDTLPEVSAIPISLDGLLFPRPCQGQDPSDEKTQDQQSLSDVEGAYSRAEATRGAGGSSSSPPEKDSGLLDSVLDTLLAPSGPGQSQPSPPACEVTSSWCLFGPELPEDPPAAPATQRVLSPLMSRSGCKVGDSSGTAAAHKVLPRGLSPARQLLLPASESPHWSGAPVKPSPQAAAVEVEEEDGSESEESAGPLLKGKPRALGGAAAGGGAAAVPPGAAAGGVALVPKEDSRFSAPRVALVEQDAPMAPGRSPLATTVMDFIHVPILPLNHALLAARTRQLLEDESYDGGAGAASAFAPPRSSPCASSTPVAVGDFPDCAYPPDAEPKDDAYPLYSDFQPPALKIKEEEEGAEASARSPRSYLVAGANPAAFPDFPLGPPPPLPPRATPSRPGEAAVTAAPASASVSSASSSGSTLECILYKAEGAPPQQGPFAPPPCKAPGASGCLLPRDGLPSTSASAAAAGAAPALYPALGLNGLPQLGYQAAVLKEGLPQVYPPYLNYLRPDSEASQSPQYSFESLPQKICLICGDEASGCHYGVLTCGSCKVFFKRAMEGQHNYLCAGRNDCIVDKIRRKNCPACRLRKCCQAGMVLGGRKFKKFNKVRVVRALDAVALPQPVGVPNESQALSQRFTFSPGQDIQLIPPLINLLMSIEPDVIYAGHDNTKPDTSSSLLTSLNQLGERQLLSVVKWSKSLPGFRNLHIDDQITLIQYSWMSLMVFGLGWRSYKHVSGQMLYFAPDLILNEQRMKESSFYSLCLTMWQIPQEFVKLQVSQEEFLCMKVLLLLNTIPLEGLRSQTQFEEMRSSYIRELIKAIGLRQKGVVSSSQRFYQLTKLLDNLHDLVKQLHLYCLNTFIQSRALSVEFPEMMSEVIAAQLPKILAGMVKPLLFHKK
Thyrotropin receptor (Homo sapiens), sequence (P16473 whole entry, looked up): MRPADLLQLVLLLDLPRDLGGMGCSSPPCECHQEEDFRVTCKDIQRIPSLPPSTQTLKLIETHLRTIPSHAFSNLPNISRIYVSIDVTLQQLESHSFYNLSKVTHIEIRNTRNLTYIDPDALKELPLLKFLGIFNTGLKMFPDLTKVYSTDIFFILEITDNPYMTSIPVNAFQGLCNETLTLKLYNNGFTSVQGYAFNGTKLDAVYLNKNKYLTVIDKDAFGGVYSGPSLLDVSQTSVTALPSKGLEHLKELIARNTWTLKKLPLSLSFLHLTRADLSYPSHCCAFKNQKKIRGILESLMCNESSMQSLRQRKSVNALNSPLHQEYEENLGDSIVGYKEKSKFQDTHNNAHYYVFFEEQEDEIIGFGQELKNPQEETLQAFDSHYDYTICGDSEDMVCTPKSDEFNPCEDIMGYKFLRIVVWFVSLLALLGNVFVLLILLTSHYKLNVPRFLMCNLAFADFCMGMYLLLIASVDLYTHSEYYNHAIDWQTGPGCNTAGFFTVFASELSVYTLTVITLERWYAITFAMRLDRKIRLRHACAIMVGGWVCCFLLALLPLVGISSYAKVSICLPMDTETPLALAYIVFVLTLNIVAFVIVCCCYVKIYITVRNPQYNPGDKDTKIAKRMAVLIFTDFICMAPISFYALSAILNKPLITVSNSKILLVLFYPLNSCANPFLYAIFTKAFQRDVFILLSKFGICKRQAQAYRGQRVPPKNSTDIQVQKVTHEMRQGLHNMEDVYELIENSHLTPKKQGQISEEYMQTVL
Androgen receptor (Homo sapiens), sequence (P10275 whole entry, looked up): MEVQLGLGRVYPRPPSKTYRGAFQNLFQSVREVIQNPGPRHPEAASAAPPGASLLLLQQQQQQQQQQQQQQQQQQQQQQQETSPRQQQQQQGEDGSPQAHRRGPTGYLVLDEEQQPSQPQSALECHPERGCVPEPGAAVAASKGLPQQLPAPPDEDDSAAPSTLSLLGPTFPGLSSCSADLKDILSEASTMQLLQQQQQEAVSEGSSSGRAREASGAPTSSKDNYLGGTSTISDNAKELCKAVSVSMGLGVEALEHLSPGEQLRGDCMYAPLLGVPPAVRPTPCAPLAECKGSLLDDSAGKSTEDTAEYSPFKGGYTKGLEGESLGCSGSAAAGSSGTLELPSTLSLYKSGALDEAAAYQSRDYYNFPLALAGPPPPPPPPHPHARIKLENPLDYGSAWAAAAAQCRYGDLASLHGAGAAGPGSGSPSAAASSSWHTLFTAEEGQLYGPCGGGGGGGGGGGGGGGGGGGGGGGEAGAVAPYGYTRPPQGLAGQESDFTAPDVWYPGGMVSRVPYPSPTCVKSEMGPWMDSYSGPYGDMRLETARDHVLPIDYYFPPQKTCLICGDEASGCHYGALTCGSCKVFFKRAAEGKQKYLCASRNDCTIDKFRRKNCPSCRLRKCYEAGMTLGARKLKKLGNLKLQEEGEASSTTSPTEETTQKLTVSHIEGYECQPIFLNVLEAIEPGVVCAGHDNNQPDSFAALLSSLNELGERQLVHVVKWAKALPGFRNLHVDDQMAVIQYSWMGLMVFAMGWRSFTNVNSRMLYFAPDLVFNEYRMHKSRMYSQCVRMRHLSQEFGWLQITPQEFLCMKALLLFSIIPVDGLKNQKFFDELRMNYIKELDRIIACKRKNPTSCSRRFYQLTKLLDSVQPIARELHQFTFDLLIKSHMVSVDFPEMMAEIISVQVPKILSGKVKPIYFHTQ

As for `CC1=C(C)S(=O)(=O)CCS1(=O)=O`, the Potency entry in experiment [1], in experiment [2], in experiment [4], in experiment [7], in experiment [8] and in [9] was “inactive” throughout. Further, the Potency result in experiment [10], in experiment [11], in [12], in [13], in [14] and in experiment [15] was “inactive” in each case. Also, the outcome in experiment [3] and in experiment [5] was inactive. Besides, in experiment [6], the Potency is 21.3 µM (active) and 38.6 µM (active).
Take `C=CCNC(N)=S`: the molecule was classed as inactive in experiment [16], in experiment [3], in [5] and in experiment [19]. Besides, the Potency result in [2], in experiment [4], in experiment [17], in [6], in experiment [7] and in experiment [18] was “inactive” in each case. The Potency entry in [8], in [9], in experiment [11], in [20], in experiment [13] and in experiment [14] was “inactive” each time. In addition, the Potency entry in [15] is “inactive”.
On to `CC(=O)c1ccccc1`, for which the Potency entry in experiment [1], in experiment [2], in [4], in experiment [17], in [6] and in experiment [8] was “inactive” each time. Further, the Potency entry in experiment [9], in experiment [11], in experiment [12], in [20], in [13] and in [14] was “inactive” in each case. Moreover, the Potency entry in experiment [15] was “inactive”. Also, the molecule was called inactive in experiment [3], in experiment [5] and in [19].
Take `O=C(O)c1cc(O)c(O)c(O)c1`: the Potency entry in experiment [1], in [2], in experiment [9], in [11], in experiment [12] and in [20] was “inactive” in each case. Besides, the Potency entry in [14] was “inactive”. In addition, the result in experiment [16], in experiment [3], in [5] and in experiment [19] was inactive. Besides, the Potency in experiment [4] was 61.7 µM (active) and inactive; in [6], 27.6 µM (active) and inactive; in experiment [8], 55 µM (active) and inactive; in experiment [13], 55 µM (active).
`NNc1nncc2ccccc12`: the outcome in experiment [16], in experiment [3], in experiment [5] and in experiment [19] was inactive. For the same molecule, the activity change, negative = inhibition in experiment [2] is -29.1% [at 19 µM] (inactive); in experiment [15], 9.77% [at 18.9 µM] (inactive). In addition, the Potency is 48.6 µM (active) in [4], 21.7 µM (active) in [9] and 61.1 µM (active) in [15]. In [4], the viability change, negative = cytotoxic is -0.875% [at 19 µM] (inactive). For the same molecule, the Potency entry in experiment [6], in experiment [8], in [11], in experiment [20] and in experiment [14] was “inactive” each time. For the same molecule, the activity change, negative = cytotoxicity in [9] is -0.605% [at 19 µM] (inactive); in experiment [13] it was -0.882% [at 19 µM] (inactive).
Regarding `CCC(O)OC(O)CC` (configuration not stated), the Potency entry in [1], in [2], in [4], in experiment [17], in experiment [6] and in [8] was “inactive” throughout. Also, the Potency entry in [9], in [11], in [12], in [20], in experiment [13] and in experiment [14] was “inactive” throughout. In addition, the outcome in experiment [3], in experiment [5] and in experiment [19] was inactive.
For `O=C(O)CCCC[C@@H]1SC[C@@H]2NC(=O)N[C@@H]21`, the result in [16], in experiment [3], in experiment [5] and in experiment [19] was inactive. For the same molecule, the Potency entry in experiment [2], in experiment [4], in experiment [17], in experiment [6], in [7] and in experiment [18] was “inactive” throughout. The Potency result in [8], in experiment [9], in experiment [11], in experiment [12], in experiment [20] and in experiment [13] was “inactive” each time.
For `COc1ccc(Cl)cc1C(=O)NCCc1ccc(S(=O)(=O)NC(=O)NC2CCCCC2)cc1`, the outcome in [16], in experiment [3], in [5] and in [19] was inactive. Also, the Potency result in [2], in experiment [4], in [17], in experiment [6], in experiment [7] and in experiment [18] was “inactive” in each case. Also, the Potency entry in experiment [8], in [11], in [13], in experiment [14] and in experiment [15] was “inactive” in each case. Also, the Potency in experiment [9] was 48.6 µM (active).
